This is an account of results in PubChem BioAssay AID2551 (National Center for Advancing Translational Sciences (NCATS), 2010).

Hit rate of the full screen: of about 310,000 compounds, about 17,000 (5.5%) were called active. About 11% were inconclusive and are not listed. Shown is part of a subset that was picked to be rich in actives. A number with no mark means an inactive call. Calls come from the whole dose curve; as a rule, active = well fitted inhibition curve with a large enough effect; inconclusive = small, poorly fitted or top-dose-only effect, or effect the other way; inactive = no such curve, though single readings can be large or run the other way.
% is set by controls: 0 for no effect and ±100 for the full control effect; potency is the fitted concentration of half-maximal effect.

Sequence of Nuclear receptor ROR-gamma (Mus musculus) (P51450 whole entry, looked up, the tested form may be a part): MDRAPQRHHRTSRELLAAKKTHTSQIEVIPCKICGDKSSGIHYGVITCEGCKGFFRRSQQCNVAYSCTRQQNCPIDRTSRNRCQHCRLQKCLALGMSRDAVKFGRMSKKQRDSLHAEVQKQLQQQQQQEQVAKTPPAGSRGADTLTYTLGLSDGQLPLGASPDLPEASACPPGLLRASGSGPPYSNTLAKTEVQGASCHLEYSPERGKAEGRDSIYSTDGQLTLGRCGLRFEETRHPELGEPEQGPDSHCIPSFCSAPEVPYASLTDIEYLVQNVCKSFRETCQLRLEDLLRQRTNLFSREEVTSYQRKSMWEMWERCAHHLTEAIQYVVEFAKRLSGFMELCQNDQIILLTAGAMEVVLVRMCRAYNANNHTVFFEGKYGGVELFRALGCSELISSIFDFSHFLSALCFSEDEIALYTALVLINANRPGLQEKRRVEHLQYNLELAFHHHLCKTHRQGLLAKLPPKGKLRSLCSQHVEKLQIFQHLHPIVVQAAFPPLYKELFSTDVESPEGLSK

The target in the assay is Nuclear receptor ROR-gamma (Mus musculus) (UniProt P51450). The assay is described as follows: qHTS for inhibitors of ROR gamma transcriptional activity. Note: nearly all actives have a fitted effect of over 60% in size. As to conditions: Drosophila S2 Gal4-RORgamma UAS-luciferase reporter, 20 h; series mostly up to 53.6 µM; activity change, negative = inhibition: at the top concentration. The procedure, abridged:
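In this cell-based reporter format, copper sulfate (700 uM final) drives Gal4–ROR gamma fusion expression from a metallothionein promoter in Drosophila Schneider cells; compounds preincubated 1 hr, reporter read after 20 hr at ambient temperature.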
Consider `Cc1cccc(N(C)C(=O)c2cc(S(=O)(=O)N3CCCCC3)c[nH]2)c1`, for which the “activity change, negative = inhibition” value was 13%. As to `COc1ccc(C(=O)NC(=S)NNC(=O)c2c(-c3ccccc3)noc2C)cc1`, the Potency was 6.31 µM (active).

Turning to `c1ccc(-c2nnc3n2NC(c2ccc4c(c2)OCO4)S3)cc1` (stereo not drawn), the Potency is 7.94 µM (active). `COc1ccc(C(=O)Nc2ccc(N3CCC(C)CC3)cc2)cc1Br`: the “activity change, negative = inhibition” value was 4.83%. The same measure, in the same setting: the same measure for `CC1CC(=O)Nc2ccccc2N1S(=O)(=O)c1cccs1` (stereo not drawn): -18.1%. On to `COc1ccc(NC(=O)CS(=O)(=O)c2ccccc2)cc1`, for which the “activity change, negative = inhibition” value is 16.7%.

With `O=C1Nc2ccccc2/C1=C/c1ccnc2ccccc12`, the “activity change, negative = inhibition” value was -13.4%. Regarding `Cc1ccc(C)c(N2CCN(C(=O)Cn3ncn4cccc4c3=O)CC2)c1`, the “activity change, negative = inhibition” value is 1.67%. Turning to `O=[N+]([O-])c1cc(Cl)cc(/C=N/NC(=S)Nc2cc(S(=O)(=O)N3CCOCC3)ccc2Cl)c1O`, the “activity change, negative = inhibition” value is -35%. `O=C(CN(C(=O)c1nsc(Cl)c1Cl)c1cccc(F)c1)NC1CCCC1`: the “activity change, negative = inhibition” value is -2.43%. Consider `CN(CC(=O)Nc1ccccc1C(F)(F)F)C(=O)Cc1ccccc1F`, for which the “activity change, negative = inhibition” value is -27.9%. On to `Cc1cccc(NC(=O)c2ccc(OCC(=O)NCc3ccccc3)cc2)c1C`, for which the “activity change, negative = inhibition” value is 1.17%. Same read-out and setting: as for `CCNC(=S)N(CCN(CC)CC)Cc1cc2cc3c(cc2[nH]c1=O)OCCO3`, the figure is 9.92%; as for `Cc1ccc(C)c(S(=O)(=O)N2CCCOC2CNC(=O)C(=O)NC2CCCCC2)c1` (stereo not drawn), -12.7%. Still for that read-out and setting: the same measure for `COc1ccc(C(=O)N2CCCN(C)CC2)c(OC)c1`: 21.7%.

For the compound `COc1ccc(-c2cc(C(F)(F)F)nc(S(C)(=O)=O)n2)cc1OC`, the Potency is 1.78 µM (active).

Turning to `Cc1ccc(NC(=O)c2csc3c2CCCC3)cc1`, the “activity change, negative = inhibition” value was 12.7%. As for `COC(=O)c1oc2ccc(Br)cc2c1NC(C)=O`, the “activity change, negative = inhibition” value was -12.5%. Still for that read-out and setting: the same measure for `CCC1=Nc2cc(C(=O)NCCCN3CCOCC3)ccc2Sc2ccc(Br)cc21`: 2.37%.

For the compound `O=C(c1cn(-c2ccccc2)nc1-c1cc2ccccc2oc1=O)N1CCOCC1`, the “activity change, negative = inhibition” value is -6.26%. As for `O=C(O)c1ccc(/C=N/NC(=S)NCc2ccccc2)cc1`, the “activity change, negative = inhibition” value was -12%.

On to `COc1ccc(-n2nc(C(=O)NCC(=O)N3CCN(c4ccccc4OC)CC3)c3ccccc3c2=O)c(OC)c1`, for which the “activity change, negative = inhibition” value is -0.376%. As to `Cc1nc(-c2ccccc2)sc1-c1nc(-c2ccccc2)ncc1S(=O)(=O)c1ccccc1`, the “activity change, negative = inhibition” value was -39.3%. For `Oc1ccc(Br)cc1C=Nc1ccc2[nH]ncc2c1`, the Potency is 11.2 µM (active). For `CC(=O)c1ccc(N2CCN(C(=O)CCNC(=O)Cn3ccc4ccccc4c3=O)CC2)cc1`, the “activity change, negative = inhibition” value is -9.01%. For `O=C1c2ccccc2NC(c2ccccc2O)N1NS(=O)(=O)c1ccccc1` (stereo not drawn), the “activity change, negative = inhibition” value is -4.74%.

In the case of `Cc1cc(CN(C)C(=O)c2cc(COc3ccc(C)c(C)c3)on2)n[nH]1`, the “activity change, negative = inhibition” value was -24%. On the same count and under the same terms, the same measure for `CCOc1ccc(N/C(N)=N/c2nc(C)c(C)c(=O)[nH]2)cc1`: 0.457%; for `O=C(O)c1ccccc1C(=O)Nc1nc(-c2ccccc2)cs1`: 20.5%. Consider `COc1cc(/C=N/N2CCN(c3ccccc3)CC2)ccc1OC(C)=O`, for which the “activity change, negative = inhibition” value was 22.3%. As for `c1ccc(-n2nnnc2-c2cccnc2)cc1`, the “activity change, negative = inhibition” value was 3.95%.

Turning to `Cc1ccc(C(=O)NCCNC(=O)c2cnccn2)cc1`, the “activity change, negative = inhibition” value is -10.2%. Still for that read-out and setting: as for `COc1cccc(CNC(=O)CCN2C(=S)NC(C)(C)CC2C)c1` (stereo not drawn), the figure is -30.2%; as for `Cc1ccc(CN(C)Cc2cc(=O)oc3cc(C)c(Cl)cc23)cc1`, -12.8%; as for `COc1ccc(OC)c(CCNC(=O)CCn2ccc3cc(S(=O)(=O)N4CCCC4)ccc32)c1`, 15.1%. Take `Cc1cccc(NC(=O)c2nc[nH]c2C(=O)NCC(=O)OCc2ccccc2)c1`: the Potency is 12.6 µM (active). On to `C/C(=N/NC(=O)c1ccncc1)c1ccc2c(c1)OCO2`, for which the “activity change, negative = inhibition” value is 32.9%. On to `Nc1ccc(-c2sc(N)nc2-c2ccccc2)cc1`, for which the “activity change, negative = inhibition” value is -17.2%.

Take `CC(=O)c1ccc(NC(=O)c2sc3nc4n(c(=O)c3c2C)CCCCC4)cc1`: the “activity change, negative = inhibition” value was 34.7%.

Take `COc1ccc(NC(=O)CC2C(=O)NC3CCCCC3N2C(=O)c2ccc(F)cc2)cc1` (stereo not drawn): the “activity change, negative = inhibition” value was 8.91%. With `Cc1ccc(N(Cc2cc(=O)[nH]c3ccccc23)C(=O)CCl)cc1`, the Potency was 15.8 µM (active). As for `O=C(N/N=C/c1cc(Cl)cc([N+](=O)[O-])c1O)C(O)(c1ccccc1)c1ccccc1`, the Potency is 1 µM (active). For `O=c1cc(-c2ccccc2)nc(N2CCCCC2)[nH]1`, the “activity change, negative = inhibition” value is -5.11%. Regarding `Cc1ccc(F)c(NC(=O)CCOc2ccccc2C)c1`, the “activity change, negative = inhibition” value is -20.8%. For `CCOC(=O)c1sc(NC(=O)CCN2CCOCC2)c(C(=O)OCC)c1C`, the “activity change, negative = inhibition” value was -25.6%.

Turning to `COc1cccc(C(=O)NNS(=O)(=O)c2ccc(F)cc2)c1`, the “activity change, negative = inhibition” value is 3.67%.

Turning to `COc1ccc(CN2CCNC(=O)C2CC(=O)NCc2cn[nH]c2-c2ccccc2)c(F)c1` (stereo not drawn), the “activity change, negative = inhibition” value is 14.9%.

On to `O=[N+]([O-])c1c(NCCO)cc(Sc2nc3ccccc3s2)c2nonc12`, for which the Potency is 2.82 µM (active). In the case of `CCn1c(SCc2cccc(C(=O)O)c2)nnc1-c1ccc(Cl)cc1`, the “activity change, negative = inhibition” value was -0.312%.

For the compound `COC(=O)c1ccc2c(C(C)(C)O)c(C(C)(C)O)[nH]c2c1`, the “activity change, negative = inhibition” value was 44.3%. With `Cc1ccc(S(=O)(=O)NCC(=O)Nc2ccc3c(c2)OCCO3)cc1`, the “activity change, negative = inhibition” value is -2.15%.

For the compound `CCCCn1c(SCC(=O)NCC2CCCO2)nc2ccc(N3CCOCC3)cc2c1=O` (stereo not drawn), the Potency was 2.51 µM (active).

Turning to `COc1ccc(-c2nc(N)ncc2-c2ccc(Cl)cc2)c(O)c1`, the “activity change, negative = inhibition” value was 12.3%.
